PNC inhibitor = blocks assembly of the perinucleolar compartment; activity change (PNC), negative = inhibition, % at 10 µM; hit rate 3.1% among 140,000; PC3M PTB-GFP, PNC prevalence imaging, 16 h; stronger effect = lower value; AID 2417;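 active = readout at or below -70, meaning at least 70% loss of cells showing the perinucleolar compartment, a nuclear body marking cancer cells; inconclusive = readout between -30 and a set limit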
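Read-out is percentage of cells bearing a perinucleolar compartment, from automated 20x imaging of fixed, Hoechst-stained PC3M PTB-GFP cells. Cells were seeded 4 h, then exposed 16 h to compound (23 nl of library stock) in duplicate plates.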
12-hLO inh = 12-hLO (ALOX12) enzyme inhibition; P18054; purified 12-hLO, xylenol orange hydroperoxide absorbance; Potency, µM (doses to about 57.1 µM), usual class: inhibitors; hit rate 0.12% among 150,000; also: nearly all actives have a fitted effect of over 55% in size
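Hydroperoxide output read as Fe(III)-xylenol orange absorbance, 573-to-405 nm ratio, after 30 min reaction with 40 uM arachidonic acid. Enzyme: 150 nM purified human 12hLO, 15 min compound preincubation; 25 mM Hepes pH 7.0, room temperature.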
ALOX15B inhib = blocks human 15-lipoxygenase 2 activity | purified 15hLO-2, xylenol orange hydroperoxide absorbance | AID 881 | hit rate 0.56% among 110,000 | O15296 | Potency, µM (doses to about 57.1 µM), actives largely listed as inhibitors; also: nearly all actives have a fitted effect of over 60% in size
Target sequence (O15296 whole entry, looked up): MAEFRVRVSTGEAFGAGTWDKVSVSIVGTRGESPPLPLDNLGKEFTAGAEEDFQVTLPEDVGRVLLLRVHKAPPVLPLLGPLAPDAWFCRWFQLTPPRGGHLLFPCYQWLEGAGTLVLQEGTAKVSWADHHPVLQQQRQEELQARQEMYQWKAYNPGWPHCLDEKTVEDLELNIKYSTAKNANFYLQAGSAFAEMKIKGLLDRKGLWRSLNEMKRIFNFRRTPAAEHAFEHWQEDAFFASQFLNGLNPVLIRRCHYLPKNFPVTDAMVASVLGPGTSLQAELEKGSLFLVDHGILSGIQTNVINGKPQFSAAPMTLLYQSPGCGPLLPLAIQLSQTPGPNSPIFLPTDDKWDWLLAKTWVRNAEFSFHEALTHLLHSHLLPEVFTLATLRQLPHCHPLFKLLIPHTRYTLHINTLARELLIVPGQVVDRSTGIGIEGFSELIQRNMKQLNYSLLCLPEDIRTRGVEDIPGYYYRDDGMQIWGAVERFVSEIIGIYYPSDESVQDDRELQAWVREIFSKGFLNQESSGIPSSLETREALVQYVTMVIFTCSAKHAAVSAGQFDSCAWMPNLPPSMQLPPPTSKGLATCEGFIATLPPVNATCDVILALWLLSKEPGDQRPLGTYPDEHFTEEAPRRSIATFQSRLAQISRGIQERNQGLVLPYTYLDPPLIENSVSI
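Purified human 15hLO-2 (50 nM) preincubated 15 min with compound, then 45 uM arachidonic acid for 90 min at RT in 25 mM Hepes pH 7.5, 0.01% Triton X-100. Hydroperoxide detected by Fe-xylenol orange; 573/405 nm absorbance ratio.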
Large screens that a line does not name were inactive. Only some compounds are listed: those with a hit (about 3.2% of all), similar ones and a draw of the others. Unless noted, calls follow the shape of the dose curve; as a rule, active = well fitted curve in the direction sought with a large enough effect; inconclusive = small, poorly fitted or top-dose-only effect, or another doubt; inactive = no such curve, though single readings can be large; an effect the other way counts as inactive or inconclusive.

CCOC(=O)CNC(=O)CSc1nc2cccnc2n1C1CCCCC1	PNC inhibitor -93
CC/C(=N/N=C(\CC)c1ccccc1)c1ccccc1	none (no result: ALOX15B inhib)
CCN(CC)S(=O)(=O)c1ccc(Cl)c(NC(=O)c2ccccc2C)c1	none (no result: ALOX15B inhib)
COc1ccc(CNC(=O)c2cnn3c(C(F)F)cc(C)nc23)cc1OC	none
CCOc1ccc(-n2c(N)c(C(=O)NCc3ccco3)sc2=S)cc1	PNC inhibitor -86, ALOX15B inhib inconclusive
CC(=O)[C@H]1[C@H](C#N)CC2C3CC=C4C[C@@H](O)CCC4(C)C3CCC21C (stereo partly specified)	none (no result: PNC inhibitor)
N#Cc1c(-c2ccc(Br)cc2)cc(-c2cccnc2)nc1N	none (no result: ALOX15B inhib)
O=C(CCN1C(=O)S/C(=C\c2cccs2)C1=O)NC1=NCCS1	none (no result: ALOX15B inhib)
COc1ccc2c(c1)OCc1c-2oc2cc(OC)ccc12	none (no result: PNC inhibitor)
CC(=O)N1c2c(cc(Br)cc2S(=O)(=O)N2CCN(C(=O)c3ccco3)CC2)CC1C (stereo unspecified)	PNC inhibitor -100 (no result: ALOX15B inhib)
CC(C)OC(=O)CSc1nc2cccnc2n1C1CCCCC1	none
C=C1C[C@@]23C[C@@]1(O)CCC2[C@@]12C=CC(O)[C@](C)(C(=O)O1)C2C3C(=O)O (stereo partly specified)	none (no result: PNC inhibitor)
O=C(c1cccs1)N1CCN(Cc2ccccc2)CC1	PNC inhibitor -109.0 (no result: ALOX15B inhib)
CC1(C)NC(=O)N(CC(O)CN2CCCCC2)C1=O (stereo unspecified)	PNC inhibitor -94
COc1cc2c(cc1OC)C(c1cc3cc4c(cc3[nH]c1=O)OCO4)N(C(=O)C1CC1)CC2 (stereo unspecified)	PNC inhibitor -100.0 (no result: ALOX15B inhib)
CC(C)(C)c1ccc(C(=O)NCC(=O)OCC(=O)c2ccc3c(c2)-c2ccccc2C3)cc1	none (no result: ALOX15B inhib)
CCC(=O)N1CCc2cc(Br)cc(S(=O)(=O)N3CCN(C(=O)c4ccco4)CC3)c21	none
Cc1cc(C(N)=O)c2cc(Br)ccc2n1	PNC inhibitor -89.5
N#C/C=C(/N)N1CCN(c2ccc(Cl)c(Cl)c2)CC1	none
CCCCCCN	none (no result: PNC inhibitor)
Cc1cc(NC(=O)c2cc3ccccc3o2)cc(C)c1OCC(=O)N1CCOCC1	none
O=c1oc(-c2ccc(F)cc2)nc2ccsc12	PNC inhibitor -111
O=C1c2c(O)ccc([N+](=O)[O-])c2C(=O)c2c([N+](=O)[O-])ccc(O)c21	none (no result: PNC inhibitor)
CC1CCC/C(=N/NC(=O)c2ccccc2-n2cccc2)C1 (stereo unspecified)	PNC inhibitor -109 (no result: ALOX15B inhib)
CC(C)C[C@@H](CC(=O)N[C@@H](CCCN)CC(=O)N[C@@H]1CCNC[C@H]1C(=O)N[C@H](CC(=O)N[C@@H](CCC(=O)O)CC(=O)O)CC(C)C)NC(=O)[C@@H]1CNCC[C@H]1N	none (no result: PNC inhibitor, ALOX15B inhib)
CC(=O)c1cccc(NC(=O)c2ccc(NS(C)(=O)=O)cc2)c1	PNC inhibitor -119 (no result: ALOX15B inhib)
CCOc1ccccc1C1C(C#N)=C(N)Oc2cc(N)ccc21 (stereo unspecified)	PNC inhibitor inconclusive
CCOC(=O)CNC(=O)CSc1nc2cccnc2n1Cc1ccccc1	PNC inhibitor -80
COc1cc(CCC(=O)OCC(=O)Nc2ccccc2C(C)C)cc(OC)c1OC	PNC inhibitor -110.8 (no result: ALOX15B inhib)
Cc1nn2c(COc3ccc(NC(=O)c4ccccc4Cl)cc3)nnc2c2ccccc12	none (no result: ALOX15B inhib)
C[C@H](O)Cn1cnc2c1c(=O)n(C)c(=O)n2C	none (no result: PNC inhibitor)
Cc1ccc(C)n1-c1ccc(-c2nnc3n2CCCCC3)s1	none
CCOc1ccc(Nc2ncnc(N)n2)cc1	PNC inhibitor inconclusive
Cc1cc(C)nc(SCCS(=O)Cc2ccc(Cl)cc2)n1 (stereo unspecified)	PNC inhibitor -110
CC(=O)C1=C(C)NC(=O)NC1c1cccs1 (stereo unspecified)	none
O=C(Nc1ccc(S(=O)(=O)NC2CCCCC2)cc1)c1ccco1	PNC inhibitor -100.0 (no result: ALOX15B inhib)
COc1cccc(Nc2ncc3nc(CCc4ccccc4)c(=O)n(CCC#N)c3n2)c1	none (no result: PNC inhibitor)
Cc1ccccc1-n1c(=O)cc(N2CCC3(CC2)OCCO3)[nH]c1=O	PNC inhibitor -119 (no result: ALOX15B inhib)
COc1ccc(C2NC(=S)NC(C)=C2C(=O)c2ccccc2)cc1OC (stereo unspecified)	PNC inhibitor -85.9 (no result: ALOX15B inhib)
O=C(N/N=C1\CCc2ccccc21)c1ccccc1O	PNC inhibitor inconclusive (no result: ALOX15B inhib)
CC(=O)Nc1sc2c(c1C#N)CCCC2	none
COc1ccc(CCNC(=O)CSc2nnc(Cn3c(=O)sc4ccccc43)n2C)cc1OC	none
COc1ccc(NC(=O)Cn2nnc(-c3ccccc3NC(=O)C3CC3)n2)cc1	PNC inhibitor -103.7
COc1cc(C2CC(=O)n3c(nc4ccccc43)S2)cc(OC)c1OC (stereo unspecified)	PNC inhibitor -98 (no result: ALOX15B inhib)
Cc1cccc(CNc2ccnc(-c3ccccc3CN(C)C)n2)c1	none (no result: PNC inhibitor)
CN1CCN(C(=O)c2cnn3c(C(F)(F)F)cc(-c4ccc5c(c4)OCO5)nc23)CC1	none
Cc1ccc(-c2nnc(Oc3ccc(NC(=O)c4ccccc4)cc3)c3ccccc23)cc1	none (no result: ALOX15B inhib)
Cc1cc(C)nc(SCSc2nc(C)cc(C)n2)n1	none
Cc1nn(C)cc1CNC(=O)c1cccc(Br)c1	none (no result: ALOX15B inhib)
O=C(NCCc1ccccc1)C(=O)c1c(-c2ccccc2)[nH]c2ccccc12	PNC inhibitor inconclusive (no result: ALOX15B inhib)
CCO/N=C(\C)c1c(O)c(CC)c(-c2ccccc2)n(-c2ccccc2)c1=O	none (no result: ALOX15B inhib)
Cn1c(=O)c(NCCO)c2c3c(cccc31)C(=O)c1ccccc1-2	PNC inhibitor -123
O=C1CCCN1c1ccc(S(=O)(=O)Oc2cccc(Cl)c2)cc1[N+](=O)[O-]	PNC inhibitor -106.0
COc1ccc(CC2C(=O)OC(C)(C)OC2=O)cc1	none
CC1(C)NC(=O)N(CC(O)COC2CCCCC2)C1=O (stereo unspecified)	none
Nc1ncnc(Nc2ccc(F)cc2)n1	PNC inhibitor -90.5 (no result: ALOX15B inhib)
CCCCNc1c2c3c(cccc3n(C)c1=O)C(=O)c1ccccc1-2	PNC inhibitor inconclusive (no result: ALOX15B inhib)
CC(C)Cn1c2c(c(O)c(C(=O)Nc3ccc(F)cc3)c1=O)CCCC2	none
CCNc1ncc2nc(-c3ccccc3)c(=O)n(-c3ccc(OC)cc3)c2n1	none (no result: PNC inhibitor)
COCC(=O)Nc1nc(-c2ccccc2)ns1	none (no result: ALOX15B inhib)
Cc1nc2c(c(-c3ccccc3)c1C#N)C(=O)c1ccccc1-2	none
CCc1cc(=O)oc2c(C)c(OCC(=O)N3CCCc4ccccc43)ccc12	PNC inhibitor inconclusive
Cc1ccccc1OCC(=O)NNC(=O)c1ccc(-c2ccccc2)cc1	none
Cc1cc(Cl)c(S(=O)(=O)NC2CCCCC2)cc1OCC(=O)Nc1nncs1	PNC inhibitor -119 (no result: ALOX15B inhib)
Cc1ccc(-c2nnn(CC(=O)Nc3ccc(S(=O)(=O)N4CCC(C)CC4)cc3)n2)cc1	ALOX15B inhib inconclusive
COc1cc(-c2cc(C(=O)Nc3ccc(S(=O)(=O)NCc4ccco4)cc3)c3ccccc3n2)cc(OC)c1OC	none (no result: ALOX15B inhib)
N.N.N.N.N.N.N.N.N.N.N.N.N.N.O.O.[Ru].[Ru].[Ru]	none (no result: PNC inhibitor)
COc1cc(C2/C(=C(/O)c3ccc(F)cc3)C(=O)C(=O)N2CCCC(=O)O)ccc1O (stereo unspecified)	none (no result: ALOX15B inhib)
CC(=O)c1noc(C)c1C(=O)Nc1nccs1	PNC inhibitor -92.9
COCCNc1ncncc1-c1c(C)noc1C	none (no result: PNC inhibitor, 12-hLO inh)
Oc1ccc(Br)cc1C=Nc1ccc2c3c(cccc13)CC2	PNC inhibitor -98 (no result: ALOX15B inhib)
COc1cccc(NC(=S)NC2CC(C)(C)NC(C)(C)C2)c1	none (no result: ALOX15B inhib)
CCc1cc(-c2n[nH]c(=S)n2Cc2ccccc2)cs1	ALOX15B inhib inconclusive
CC(C)C[C@@H](CC(=O)N[C@@H](CCCN)CC(=O)N[C@@H]1CCNC[C@H]1C(=O)N[C@H](CC(=O)N[C@@H](CCC(=O)O)CC(=O)O)Cc1c[nH]c2ccccc12)NC(=O)[C@@H]1CNCC[C@H]1N	none (no result: PNC inhibitor, ALOX15B inhib)

Compound activity as filed in PubChem BioAssay.
